LMNA splice mod: modulators of lamin A splicing | 200,000 compounds, 0.01% hits | AID 1487 | HeLa LMNA splicing GFP/RFP minigene ratio, 48 h | Potency, µM (titrated, usually from 46.1 µM), for the others: top-dose ratio change, negative = inhibition, most hits filed as inhibitors; active = well fitted inhibition curve with a large enough effect in the signal ratio, with a control signal flat, not every such curve was filed as active; inconclusive = small, poorly fitted or top-dose-only effect, or effect the other way, or a change in a side signal; the % refers to the signal ratio; note: potency is the fitted concentration of half-maximal effect
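S3 HeLa stable clones carrying a lamin A-EGFP splicing minigene plus DsRed2 were seeded at 600 cells/well in Opti-MEM with 2% FBS, pin-dosed and incubated 48 h at 37°C. Acumen cytometry (488 nm) gave the GFP/RFP total-intensity ratio.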
PNC inhibitor: blocks assembly of the perinucleolar compartment | AID 2417 | PC3M PTB-GFP, PNC prevalence imaging, 16 h; active compounds read low | activity change (PNC), negative = inhibition, % at 10 µM | 140,000 compounds, 3.1% hits;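 active = readout at or below -70, meaning at least 70% loss of cells showing the perinucleolar compartment, a nuclear body marking cancer cells; inconclusive = readout between -30 and a set limit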;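 note: plate controls were DMSO wells for no effect and camptothecin positive control wells for full effect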
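Read-out is percentage of cells bearing a perinucleolar compartment, from automated 20x imaging of fixed, Hoechst-stained PC3M PTB-GFP cells. Cells were seeded 4 h, then exposed 16 h to compound (23 nl of library stock) in duplicate plates.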
HPGD inh: inhibitors of human 15-hydroxyprostaglandin dehydrogenase (HPGD). Potency, µM, for inactives: top-dose activity change, negative = inhibition, most hits filed as inhibitors. P15428. 150,000 compounds, 4.3% hits. purified HPGD, NADH fluorescence kinetic, PGE2 substrate. AID 894; note: potency is the fitted concentration of half-maximal effect
Target sequence (P15428 whole entry, looked up): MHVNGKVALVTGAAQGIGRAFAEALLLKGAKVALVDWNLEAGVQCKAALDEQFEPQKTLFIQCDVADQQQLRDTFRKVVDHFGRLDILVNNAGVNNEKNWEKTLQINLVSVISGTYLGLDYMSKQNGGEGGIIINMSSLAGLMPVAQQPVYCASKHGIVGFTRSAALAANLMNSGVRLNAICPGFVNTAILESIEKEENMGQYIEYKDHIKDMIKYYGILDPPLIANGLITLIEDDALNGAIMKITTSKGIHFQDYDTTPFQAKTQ
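20 nM HPGD preincubated 15 min at room temperature with compound in 50 mM Tris-HCl pH 8, 0.01% Tween 20. Started with 1 mM NAD+ and 30 uM prostaglandin E2; NADH fluorescence (360/450 nm) read 5 times over 30-s intervals, last minus first.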
KinaseGlo FLuc: blocks Kinase-Glo luciferase, a counter-screen artifact | Q27757 | Kinase-Glo luciferase, ATP luminescence, 8 min | Potency, µM (doses to about 38.3 µM), for the others: at the top dose activity change, negative = inhibition, usual class: inhibitors | 200,000 compounds, 0.28% hits; active = well fitted inhibition curve with a large enough effect; inconclusive = small, poorly fitted or top-dose-only effect; note: potency is the fitted concentration of half-maximal effect; nearly all actives have a fitted effect of over 60% in size
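Kinase-Glo luciferase light output from ATP and luciferin was measured with 10 uM ATP, within the enzyme's linear range. Buffer: 50 mM imidazole pH 7.2, 50 mM KCl, 7 mM MgCl2, 0.01% Tween 20, 0.05% BSA; luminescence read after 8 min at ambient temperature.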
ALDH1A1 inh: inhibitors of human aldehyde dehydrogenase 1A1 | P00352 | Purified ALDH1A1, NADH fluorescence, propionaldehyde substrate | Potency, µM (doses to about 75.3 µM), without a hit: top-dose activity, negative = inhibition, usual class: inhibitors | 220,000 compounds, 7.3% hits;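 note: potency is the fitted concentration of half-maximal effect; plate controls were no enzyme wells and a reference inhibitor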
Target sequence (P00352 whole entry, looked up): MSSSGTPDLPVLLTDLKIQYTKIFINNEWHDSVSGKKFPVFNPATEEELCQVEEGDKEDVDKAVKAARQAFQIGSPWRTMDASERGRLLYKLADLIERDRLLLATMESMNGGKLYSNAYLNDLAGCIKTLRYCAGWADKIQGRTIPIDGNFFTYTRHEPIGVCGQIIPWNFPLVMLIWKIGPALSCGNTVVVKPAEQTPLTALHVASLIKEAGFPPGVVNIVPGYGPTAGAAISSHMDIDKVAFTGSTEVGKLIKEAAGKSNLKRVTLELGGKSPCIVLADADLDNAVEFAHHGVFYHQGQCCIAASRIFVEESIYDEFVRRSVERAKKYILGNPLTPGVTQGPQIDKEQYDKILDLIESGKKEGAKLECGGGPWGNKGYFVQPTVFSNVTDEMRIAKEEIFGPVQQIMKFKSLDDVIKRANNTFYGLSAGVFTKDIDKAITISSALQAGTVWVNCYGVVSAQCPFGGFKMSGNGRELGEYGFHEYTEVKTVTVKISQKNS
Starred values were filed as active, the others as inactive; i = inactive; ? = inconclusive; nt = no result given; [ ] = another dose, or the depositor's remark. In the library only some 10% were active in any assay of this set; here they are far more common. Unless noted, calls come from the whole dose curve; as a rule, active = well fitted inhibition curve with a large enough effect (not every such curve was filed as active); inconclusive = small, poorly fitted or top-dose-only effect, or another doubt; inactive = no such curve, though single readings can be large or run the other way. Unless noted, % is set by controls: 0 for no effect and ±100 for the full control effect.

SMILES	LMNA splice mod	PNC inhibitor	HPGD inh	KinaseGlo FLuc	ALDH1A1 inh
O=C(c1ccc(F)cc1)C1CCN(CCn2c(=S)[nH]c3ccccc3c2=O)CC1	nt	nt	14µM*	-1%	-2%
Cc1ccc2c(c1)N(CCC(=O)NCc1ccccn1)C(=O)CO2	-2%	-2	-6%	-5%	22µM*
COc1cccc(C2C=C(c3ccc(C)cc3)Nc3c(C(=O)Nc4ccc(F)cc4)cnn32)c1OC (stereo not given)	-17%[46 µM]	nt	nt	nt	nt
O=C(Nc1cccc2ncccc12)c1cccnc1	-11%	17	-10%	0%	-1%
O=C(O)CCc1ccc(S(=O)(=O)NCCc2ccccc2)cc1	-2%	5	nt	nt	1.8µM*
COC(=O)[C@@]1(Cc2ccc(F)cc2)[C@H]2c3cc(C(=O)N4CCCC4)n(Cc4cc(F)cc5c4OCOC5)c3C[C@H]2CN1C(=O)c1ccccc1	nt	nt	-17%	-4%	-1%
CC(C)c1nc2sc3c(=O)[nH]cnc3c2c2c1CCC2	-7%	-84*	?	1%	?
O=C(c1ccc(-c2ccccc2)cc1)N1CCC(C(=O)N2CCCC2)CC1	-16%	-3	16µM*	2%	-14%
COc1ccccc1Nc1ncccc1C(=O)O	7%	-100*	-6%	-2%	9%
COc1ccc(Oc2ncc3nc(-c4cn(C)c5ccccc45)c(=O)n(CCC#N)c3n2)cc1	nt	nt	-5%	-4%	-1%
CC1Cc2cc(S(=O)(=O)NCCc3ccc(Cl)cc3)ccc2N1C(=O)C1CCC1 (stereo not given)	-11%[46 µM]	nt	nt	nt	nt
O=C(Cn1nnc(-c2ccccc2-n2cnnn2)n1)NCc1ccccc1	-5%	-23	-16%	-6%	10µM*
CN(C)c1ncc2nc(-c3ccc(F)cc3)c(=O)n(C[C@H]3CCCO3)c2n1	0%	nt	nt	nt	?
COc1ccc(C2NC(=O)NC(C)=C2C(=O)Nc2cccc(C)c2C)cc1 (stereo not given)	-5%	-17	4%	4%	2.8µM*
COc1ccc(NC(=O)N2CCCC3(CCN(C(=O)c4csnn4)CC3)C2)cc1	nt	nt	-2%	-3%	-2%
COc1nn(CC(=O)N2N=C(C(F)F)CC2(O)C(F)F)cc1[N+](=O)[O-] (stereo not given)	5%	-90*	-18%	1%	6%
COc1ccc(NC(=O)CN2CCN(C3c4ccccc4-c4ccccc43)CC2)cc1	?	?	-10%	0%	22µM*
COC(=O)c1nnn(CC(=O)NC(=O)Nc2cccc(C)c2C)c1C(=O)OC	-2%	-113*	-7%	-1%	4%
O=C(c1cc2nc(-c3ccc(F)cc3)cc(C(F)(F)F)n2n1)N1CCCCC1c1cccnc1 (stereo not given)	?	nt	nt	-1%	14µM*
CCN(C(=O)COC(=O)c1cc([N+](=O)[O-])ccc1N1CCCCC1)C1CCS(=O)(=O)C1 (stereo not given)	nt	nt	nt	-2%	14µM*
CCN(CC)c1ccc(N=Cc2c(C)[nH]c3ccccc23)cc1	?	?	?	-3%	0.45µM*
CN(C)c1ccc(CNC(=O)c2cnc3sc(N4CCCCCC4)nn3c2=O)cc1	-16%[46 µM]	nt	nt	nt	nt
Cc1cccc(CN2CCN(CC(=O)NCCCN3CCN(c4ccc(F)cc4)CC3)C2=O)c1	?	?	-2%	-3%	7%
O=C(NCc1cccnc1)C(=O)NCC(c1ccco1)N1CCN(c2ccccc2F)CC1 (stereo not given)	?	?	-11%	1%	11µM*
O=C(CSc1nnc(CNC(=O)c2c(F)cccc2Cl)o1)Nc1ccc2c(c1)OCCO2	5%	?	-7%	-2%	18µM*
SMILES	LMNA splice mod	PNC inhibitor	HPGD inh	KinaseGlo FLuc	ALDH1A1 inh
O=C(Nc1ccc(S(=O)(=O)NCC2CCCO2)cc1)c1ccccc1 (stereo not given)	nt	nt	nt	6%	-4%
O=C(Nc1ccc2c(c1)OCO2)C(c1ccc(Cl)cc1)N1CCN(C(=O)c2ccco2)CC1 (stereo not given)	-11%	9	-5%	0%	-12%
CC1CCN(c2c(NCc3ccc(C(=O)N4c5ccccc5CC4C)cc3)c(=O)c2=O)CC1 (stereo not given)	?	18	13µM*	2%	-11%
COCC(=O)N1CCC2(CC1)CCN(c1ncccn1)CC2	nt	nt	-11%	0%	-6%
COc1cc(OC)cc(C(=O)N2CCN(Cc3cccc(F)c3)CC2)c1	-2%	32	0%	1%	?
COc1ccccc1CNC(=O)C1CCN(c2nc3ccc(Cl)cc3[nH]2)CC1	-14%[46 µM]	nt	nt	nt	nt
COC(=O)c1cc(OC)c(OC)cc1NC(=O)Cc1cccs1	nt	nt	nt	-4%	3.2µM*
CCC1SC2=NC(C)=C(C(=O)OCC(C)C)C(/C=C/c3ccccc3OC)N2C1=O (stereo not given)	3%	-7	-24%	1%	-11%
CC1=Nn2c(nnc2-c2ccco2)SC1	5%	-19	32µM*	-1%	18µM*
O=C(c1cn(-c2ccccc2)nc1-c1ccccc1)N1CCOCC1	1%	-24	-5%	10%	?
COc1ccc(C2C(C(=O)N3CCOCC3)c3ccccc3C(=O)N2c2ccc(OC)cc2)cc1 (stereo not given)	7%	42	-10%	-2%	14µM*
Cc1[nH]n(-c2ccc(Cl)cc2)c(=O)c1C(=O)c1ccccc1	-10%[46 µM]	nt	nt	-3%	-5%
CC(C)=CCc1c(O)cc2occ(-c3ccc4c(c3)OCO4)c(=O)c2c1O	nt	nt	25µM*	-6%	-8%
C=CCSC1=C(C#N)C2(CCCCC2)C(C#N)C(=O)N1 (stereo not given)	12%	30	-22%	2%	2.5µM*
COc1ccccc1CNc1ccc([N+](=O)[O-])cc1C	nt	nt	nt	-3%	?
COc1ccc(C(=O)c2cn(CC(=O)Nc3cc(C)ccc3C)c3nc(C)ccc3c2=O)cc1	12%[46 µM]	nt	nt	nt	nt
O=C1CCC2S/C(=C/Nc3ccc(C(F)(F)F)cc3)C(=O)N12 (stereo not given)	7%[46 µM]	nt	nt	-3%	13µM*
CC(=O)Nc1ccc(S(=O)(=O)N[C@H](C(=O)O)C(C)C)cc1	6%	-13	2%	3%	10µM*
C/C(=N/Nc1ccc(C)cc1)C1(C)N(O)C(C)(C)C(c2ccco2)=[N+]1[O-] (stereo not given)	-6%[46 µM]	nt	nt	-3%	25µM*
CCC(=O)CC(NC(=O)OC)c1ccccc1 (stereo not given)	nt	nt	nt	nt	1%[13.5 µM]
CCCCCCCCNC(=O)/C(C#N)=C/c1ccc2c(c1)OCCO2	-6%	?	?	2%	?
OC1c2ccccc2-c2nc3ccccc3cc21 (stereo not given)	nt	nt	-25%	?	?
COC(=O)c1ccccc1NC(=O)CSc1cc(-c2ccccc2)nc(C)n1	33%[46 µM]	nt	nt	nt	nt
O=c1c(-c2cc(F)cc(F)c2)nc2cnc(N3CCOCC3)nc2n1Cc1ccc(F)cc1	6%	nt	nt	nt	?
Cc1nc(C)c(-c2ccc(SCC(=O)Nc3cccc(C)c3C)nn2)s1	-2%[46 µM]	nt	nt	nt	nt
CCCCOc1ccc(Cl)cc1CSc1nnc(C)n1N	9%	-97*	-14%	-1%	4%
CCCCC(=O)N(C)C	nt	nt	-5%	nt	?
Cc1ccc(CC(=O)NCc2ccc3c(c2)OCO3)cc1	12%	-2	-17%	0%	-9%
O=C(C1COc2ccccc2O1)N1CCN(c2nc3c(F)cccc3s2)CC1 (stereo not given)	-1%[46 µM]	nt	nt	nt	nt
Cc1cc(SCC(=O)NC(=O)NCc2ccco2)nc2c(C)cccc12	-8%	?	-21%	-3%	22µM*
